This assay concerns the target Pantothenate synthetase (Mycobacterium tuberculosis (strain ATCC 25618 / H37Rv)) (UniProt P9WIL5). Description: Recombinant Mtb pantothenate synthetase (PanC) inhibitors, coupled enzyme, confirmatory (AID 375).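 Further: 0% = full reaction with vehicle and 100% = no enzyme background.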 Particulars: coupled enzyme assay; at 10 µM, active compounds read high.

Unmarked numbers belong to inactive results. How the calls were made is not given here.

Chain of Pantothenate synthetase (Mycobacterium tuberculosis (strain ATCC 25618 / H37Rv)) (P9WIL5 whole entry, looked up): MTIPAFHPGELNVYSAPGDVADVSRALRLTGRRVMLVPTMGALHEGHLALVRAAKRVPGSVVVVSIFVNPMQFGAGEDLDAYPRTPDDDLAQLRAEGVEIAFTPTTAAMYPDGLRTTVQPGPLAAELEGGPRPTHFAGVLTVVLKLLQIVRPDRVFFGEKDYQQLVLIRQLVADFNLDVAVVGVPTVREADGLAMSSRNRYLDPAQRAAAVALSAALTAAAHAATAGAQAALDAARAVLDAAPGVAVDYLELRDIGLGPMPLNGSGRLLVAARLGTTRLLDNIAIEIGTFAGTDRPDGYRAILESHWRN

For the compound `NCc1ccc(S(N)(=O)=O)cc1`, the inhibition is 2%. The figure for `COCCN1C(=O)C(=O)/C(=C(/O)c2cccc(S(=O)(=O)N(C)C)c2)C12C(=O)N(C)c1ccccc12` (stereo not drawn) is 8%; for `O=C(NC1CCS(=O)(=O)C1)OC1CCCCC1` (stereo not drawn) it is 0%; for `CCOc1cccc(C(=O)N(Cc2ccco2)C2CCS(=O)(=O)C2)c1` (stereo not drawn) it is 6%. The value for `CCCCCC#CCC#CCC#CCC#CCCCC(=O)O` was 0%; that for `Cc1csc(NC(=O)c2ccco2)n1` was 0%. Take `Cc1cc(NC(=O)CSc2nc3ccsc3c(=O)n2NC(=O)c2ccccc2)no1`: the inhibition is 1%. Turning to `N#CCc1nc(CSc2nc3ccccc3s2)cs1`, the inhibition is 7%.

As to `Cc1ccc2nc(NC(=O)C3CCN(S(=O)(=O)c4cccc5nsnc45)CC3)sc2c1`, the inhibition is 4%. The value for `CCOC(=O)c1cnc(-n2nc(C)cc2C)nc1Nc1cccc(C(C)=O)c1` was 0%; that for `CCCCOc1ccc(C(=O)CCN2CCCCC2)cc1` was 9%; that for `O=C(CCc1nc2ccccc2[nH]1)Nc1ccc2c(c1)OCO2` was 0%. The value for `CC(=O)Nc1ccc(S(=O)(=O)N2CCN(C(=O)CCC3CCCC3)CC2)cc1` was 0%; that for `CN(CC(=O)Nc1ccncc1)S(=O)(=O)c1ccccc1` was 10%. The value for `Cc1nc2cc(Cl)ccc2n1CCO` was 2%. For the compound `Cc1nc(C)n(C(C)CC(=O)O)n1` (stereo not drawn), the inhibition is 0%. As for `CCCCC(c1nnnn1CS(=O)(=O)c1ccc(C)cc1)N1CCN(c2ccccc2)CC1` (stereo not drawn), the inhibition is 0%. The value for `Cc1ccc(C(=O)CC2(O)C(=O)N(C)c3ccc(Br)cc32)c(C)c1` (stereo not drawn) was 0%; that for `COc1ccc(-c2cc(N3CCCC3)n3ncnc3n2)cc1` was 9%; that for `CC(=O)CCc1c(C)[nH]c2ccccc2c1=O` was 1%. The value for `CCC[C@@H]1C[C@@H](C(=O)N[C@H]([C@@H](C)O)[C@H]2O[C@H](SC)[C@H](O)[C@@H](O)C2O)N(C)C1` (stereo partly drawn) was 0%; that for `COCCn1c(SCC(=O)Nc2ccc3c(c2)OCCO3)nc2c(c1=O)SC(C)C2` (stereo not drawn) was 3%.

As to `CCc1ccc(NC(=O)CSc2nnc(Cc3cccn3C)n2-c2ccc(OC)cc2)cc1`, the inhibition was 0%. With `O=C1C2CC=C(Cl)CC2C(=O)N1CNc1ccccn1` (stereo not drawn), the inhibition is 0%. The value for `COc1cc(OC)c(C2C(C#N)=C(N)OC3=C2C(=O)CC(C)(C)C3)cc1OC` (stereo not drawn) was 1%; that for `Nc1nonc1-c1noc(CCCCCN2C(=O)c3ccccc3C2=O)n1` was 4%.

In the case of `NC(=O)c1c(NC(=O)CSc2nnc(-c3ccco3)n2-c2ccccc2)sc2c1CCC2`, the inhibition was 0%.

Regarding `COc1ccc(-n2c(COc3cccc(C)c3)nnc2SCC(=O)NCc2ccco2)cc1`, the inhibition is 5%.

For `O=C(NCc1cccnc1)C1CCCN(S(=O)(=O)c2ccc(Cl)cc2)C1` (stereo not drawn), the inhibition was 2%. The figure for `CCc1nnc(NC(=O)CSc2nnc3ncccn23)s1` is 11%.

Consider `CCCC1O[C@@H]2C[C@H]3[C@@H]4CCC5=CC(=O)C=C[C@]5(C)[C@H]4[C@@H](O)C[C@]3(C)[C@]2(C(=O)CO)O1` (stereo partly drawn), for which the inhibition was 4%. The value for `CC1Cc2ccccc2N1C(=O)c1cccnc1` (stereo not drawn) was 0%; that for `COc1ccc(OCCC(=O)NCc2ccccc2)cc1` was 0%. With `Cc1nn(C)cc1NC(=O)CCSc1nc(-c2ccco2)cc(C(F)(F)F)n1`, the inhibition is 0%. The figure for `CC(=O)Nc1ccccc1OCC(=O)c1cc(C)n(Cc2cccs2)c1C` is 0%; for `CCOC(=O)Cn1c(CCC(=O)O)ccc1-c1ccc(F)cc1` it is 3%; for `Cc1cccc(Cc2c(C)nc3nc(SCC(=O)NCc4ccco4)nn3c2C)c1` it is 2%.

With `Cc1cc(NC(=O)CCC(=O)N(CC(=O)NC2CCCC2)Cc2ccc(F)cc2)no1`, the inhibition is 0%. The figure for `COc1cc(NC(=O)CC(C)C)ccc1NC(=O)c1ccco1` is 1%; for `Cn1c(=O)c2c(nc(N3CCN(c4ccccc4)CC3)n2CCCc2ccccc2)n(C)c1=O` it is 0%. The figure for `COc1ccccc1C(=O)N1CCN(C(=O)COc2cccc(C)c2)CC1` is 3%; for `O=C(c1cnsn1)N1CCN(c2ccccn2)CC1` it is 0%. As to `O=C(NCc1ccco1)c1c2c(nc3ccccc13)CCC2`, the inhibition is 0%. Consider `Cc1csc2nc(CSc3ccc(Cl)cc3)cn12`, for which the inhibition is 0%. The value for `O=C1c2ccccc2NC2CCCCCN12` (stereo not drawn) was 0%; that for `CCn1cnc2sc(C(=O)Nc3ccc4c(c3)OCO4)c(C)c2c1=O` was 4%. The figure for `N#CC1=C(N)Oc2cc(O)ccc2C1C1CCCCC1` (stereo not drawn) is 0%; for `Cc1nnc(SCC(=O)Nc2ccc3c(c2)OCCO3)n1CC1CCCO1` (stereo not drawn) it is 0%; for `O=C(NC(=O)c1cccc(F)c1)OC[C@@H]1CCCN2CCCC[C@H]12` it is 0%.

Turning to `O=c1[nH]c(SCc2cc(=O)n3ccccc3n2)nc2c1CCC2`, the inhibition is 4%.

As to `COc1ccc(Cn2nnnc2C(c2ccncc2)N2CCOCC2)cc1` (stereo not drawn), the inhibition is 0%. The value for `CCc1ccc(CNCc2cccnc2)cc1` was 0%; that for `CCN1CCN(C(=O)c2cn(CCOC)c(=O)c3c2c2ccccc2n3C)CC1` was 1%; that for `Nc1nonc1N1CCCCC1` was 0%. The figure for `CCCCCn1c(CCNC(=O)CCC)nc2ccccc21` is 0%; for `CC(C)CN1C(=O)c2ccc(C(=O)Nc3nccs3)cc2C1=O` it is 0%. The value for `Cc1c(NC(=O)CCc2ccc(S(=O)(=O)N3CCOCC3)cc2)c(=O)n(-c2ccccc2)n1C` was 2%; that for `COC(=O)CS(=O)(=O)c1nnc([C@H](Cc2ccccc2)NC(=O)OC(C)(C)C)o1` was 1%; that for `COc1ccc(CCN2C(=O)CCC2(C)C(=O)NCc2cccnc2)cc1OC` (stereo not drawn) was 0%. For `COc1ccc(CN2C(=O)c3cccnc3C2Nc2cc(Cl)ccc2OC)cc1` (stereo not drawn), the inhibition was 3%.

Turning to `O=C(CN1C(=O)CSC1=O)N1CCc2ccccc2C1`, the inhibition is 3%. On to `CCOc1ccccc1N1CCN(S(=O)(=O)c2cccc3nsnc23)CC1`, for which the inhibition is 0%. The figure for `Cc1occc1C(=O)Nc1cccnc1` is 16%; for `COc1ccc(N2CCN(c3ccc(NC(=O)C4CCCCC4)cc3C#N)CC2)cc1` it is 0%. The value for `COc1nc(N2CCOCC2)nc(-n2cccc2)n1` was 2%; that for `c1ccc(OCc2nc3ccccc3[nH]2)cc1` was 0%. The figure for `Cc1ccc(NC(=O)CN(c2ccc3c(c2)OCO3)S(=O)(=O)c2c(C)n[nH]c2C)cc1` is 1%; for `O=C(NCCSc1c[nH]c2ccccc12)c1ccco1` it is 0%.

Consider `O=C(CNS(=O)(=O)c1ccccc1)NCc1ccccn1`, for which the inhibition was 9%.

Consider `CCC(=O)N(Cc1ccco1)c1nc(-c2cc(OC)ccc2OC)cs1`, for which the inhibition was 0%.

Turning to `COc1ccc(-c2noc(COc3ccc(C)c(C)c3)n2)cc1OC`, the inhibition was 0%. In the case of `CN(Cc1ccccc1)C(=O)c1cc(-c2ccc(Br)cc2)on1`, the inhibition is 0%. The figure for `CN(C)CCCN1c2ccccc2Sc2ccc(C(F)(F)F)cc21` is 0%; for `CCOC(=O)N1CCC(NC(=O)c2ccc3c(c2)N(CC)CCS3)CC1` it is 5%; for `CCC(CC)C(=O)NCCc1cc2ccc(C)cc2[nH]c1=O` it is 0%. The value for `CCc1ccccc1-n1c(SCC(=O)N2CCCC2)nnc1-c1ccccn1` was 0%.

For the compound `CCOC(=O)CSc1nnc(CNC(=O)c2ccc(OC)c(OC)c2)n1C`, the inhibition is 0%. `Fc1cccc(NCc2cn3ccccc3n2)c1`: the inhibition was 0%.

As for `CCOC(=O)Cn1c2c(c(=N)c3ccccc31)CCC2`, the inhibition is 13%. The value for `CCN1CCN(C(=O)c2ccc3c(=O)n(CCC4=CCCCC4)c(=O)[nH]c3c2)CC1` was 0%; that for `C=CCNC(=O)C1CC(=O)N(c2ccc(OCC(=O)Nc3ccc(OC)cc3)cc2)C1` (stereo not drawn) was 0%.

As to `Cc1ccccc1NC(=O)C1CCCN(S(=O)(=O)c2cccc3cccnc23)C1` (stereo not drawn), the inhibition is 0%. With `COc1ccccc1S(=O)(=O)Cc1ccc(C(=O)NCCN2CCCCCC2)o1`, the inhibition is 0%.

As for `CCOC(=O)CNC(=O)CSc1nnnn1-c1cc(C)ccc1C`, the inhibition was 10%. The value for `COCc1ccccc1Cn1cnc2c1c(=O)n(C)c(=O)n2C` was 3%. The value for `COCCNC(=O)CC(NS(=O)(=O)c1ccc(NC(C)=O)cc1)C(C)C` (stereo not drawn) was 0%. Regarding `O=C1c2ccccc2-c2nc3ncnn3c(-c3ccccc3)c21`, the inhibition is 0%.

As for `CC(=O)N(C)C1(c2nnnn2CCOC(=O)Nc2ccc(Cl)cc2)CCCCC1`, the inhibition is 0%. The value for `COCCOC(=O)C1=C(C)OC(N)=C(C#N)C1c1ccc2c(c1)OCO2` (stereo not drawn) was 0%; that for `Cc1nnc(N(C)C(=O)c2cccnc2)s1` was 0%; that for `Nc1ccc(S(=O)(=O)c2cccc(N)c2)cc1` was 8%. The value for `CN1C(=O)CSc2ccc(NC(=O)N3CCN(c4ccccn4)CC3)cc21` was 8%. The value for `CCOC(=O)c1cc2sc(C)cc2n1CC(=O)NCc1ccc(F)cc1` was 2%; that for `COc1ccc(C2=NOC(C(=O)NCCCN3CCOCC3)C2)cc1` (stereo not drawn) was 5%. With `COC(=O)c1sc(N)c(C(=O)OC)c1COC(=O)C1CC(=O)N(Cc2ccco2)C1` (stereo not drawn), the inhibition is 3%. The figure for `Cc1ccc(N(CC(O)CN2CCCC2)S(=O)(=O)c2ccc(C)cc2)cc1` (stereo not drawn) is 0%; for `CCOc1ccccc1NC(=O)CC1Nc2cc(C)c(C)cc2NC1=O` (stereo not drawn) it is 0%; for `Cc1nc(NC2=NCN(CCN3CCOCC3)CN2)nc2c(C)cccc12` it is 0%. The figure for `CCOc1cc(S(=O)(=O)Nc2ccccn2)ccc1F` is 0%; for `CN1C(=O)CC(N2CCC(C(N)=O)(N3CCCCC3)CC2)C1=O` (stereo not drawn) it is 0%. The figure for `O=C(NCCO)c1scc2c1OCCO2` is 4%. As to `C/C(N)=C(\C#N)C(=O)NCCc1ccccn1`, the inhibition is 0%. The value for `CCOC(=O)Nc1sc(=S)n(C)c1C` was 9%.

One may read the inhibition as the drop in the measured response relative to a control, in per cent.
